According to PubChem BioAssay (NCATS):
Where “and” joins values, the source holds several entries; their conditions need not be identical. Equal entries are not always repeated. Inconclusive results are not listed. Where a structure was tested more than once in an assay, its records may differ in their call. Calls of active or inactive are those of the source. Unless noted, calls follow the shape of the dose curve; as a rule, active = well fitted curve in the direction sought with a large enough effect; inconclusive = small, poorly fitted or top-dose-only effect, or another doubt; inactive = no such curve, though single readings can be large; an effect the other way counts as inactive or inconclusive.

What was measured:
[1] = molecular target: Guanine nucleotide-binding protein G(i) subunit alpha-1 (Homo sapiens) (UniProt P63096); assay: qHTS Assay for Inhibitors of RGS12 GoLoco Motif Activity (Green Fluorophore) (AID 879);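 also: 0% = labeled peptide with Gαi1 and full inhibition = labeled peptide alone without protein; negative values mean loss of peptide binding seen as reduced polarization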
Summary of the method: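 A drop in FITC polarization marked displacement of the FITC-tagged RGS12 GoLoco peptide (10 nM) from Gαi1 (50 nM). Compounds were incubated 10 min at room temperature in Tris pH 7.5 buffer containing 150 mM NaCl, 0.1 mM GDP and 0.05% NP40; unlabeled peptide titration served as control.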

[2] = molecular target: Cytochrome P450 2C9 (Homo sapiens) (UniProt P11712); assay: qHTS Assay for Inhibitors and Substrates of Cytochrome P450 2C9 (AID 883); also: nearly all actives have a fitted effect of over 60% in size; also: potency is read from the fitted curve at half-maximal effect
Summary of the method: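 Inhibition of CYP2C9 is scored as loss of luminescence, with 57uM sulphaphenazole defining 100% inhibition. Substrate Luciferin-H is used at 100uM, equal to its KM; enzyme at 10nM in 25mM KPO4, 60 min at 37C with NADPH regeneration.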

[3] = molecular target: Cytochrome P450 3A4 (Homo sapiens) (UniProt P08684); assay: qHTS Assay for Activators of Cytochrome P450 3A4 (AID 885); also: nearly all actives have a fitted effect of over 65% in size
Summary of the method: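 Human CYP3A4 dealkylates Luciferin-PPXE to luciferin, which luciferase detection converts to light. Substrate was at its KM (25uM), buffer 200mM KPO4, reaction 60 min at RT.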

[4] = molecular target: Cytochrome P450 2D6 (Homo sapiens) (UniProt P10635); assay: qHTS Assay for Inhibitors and Substrates of Cytochrome P450 2D6 (AID 891); also: nearly all actives have a fitted effect of over 60% in size; also: potency is read from the fitted curve at half-maximal effect
Summary of the method: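 Luminescent read-out of luciferin formed by 5 nM human CYP2D6 demethylating 30 uM Luciferin-ME EGE (Km level) over 60 min at room temperature after NADPH regeneration addition. Data normalized to full inhibition by 1.43 uM quinidine.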

[5] = molecular target: Cytochrome P450 2C19 (Homo sapiens) (UniProt P33261); assay: qHTS Assay for Inhibitors and Substrates of Cytochrome P450 2C19 (AID 899); also: nearly all actives have a fitted effect of over 60% in size; also: potency is read from the fitted curve at half-maximal effect
Summary of the method: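 5nM enzyme + 10uM Luciferin-H EGE (=KM), 50mM KPO4; cpd pin-transferred, 10 min 37C; NADPH regen, 60 min 37C; stopped w/ luciferin detection reagent, 20 min; luminescence. Normalized to 57uM ketoconazole (AC100).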

[6] = qHTS Assay for Identification of Small Molecule Agonists for Thrombopoietin (TPO) Signaling Pathway (AID 917); also: % is scaled to controls: 0 for no effect and ±100 for the full control effect
Summary of the method: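 Human TPO receptor–transfected Ba/F3 cells (murine, IL-3-dependent) in IL-3-deficient medium; compounds plus TPO at EC50, 26 pM final; 24 hrs, 37 C; GpIIb-luciferase luminescence after 10 min RT detection.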

[7] = molecular target: Muscarinic acetylcholine receptor M1 (Rattus norvegicus) (UniProt P08482); assay: qHTS Assay for Antagonists of Acetylcholine Muscarinic M1 Receptor: Kinetic Measurement of Intracellular Calcium Response (AID 943);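 also: Fluo-4 calcium signal as peak divided by basal fluorescence over 4 min; series mostly up to about 35 µM; nearly all actives have a fitted effect of over 75% in size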
Summary of the method: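 Antagonism is measured as inhibition of the carbachol-evoked calcium rise in CHO cells transfected with rat M1. Cells are dye-loaded, exposed to compound for 10 min, then stimulated with 100 nM carbachol (EC80).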

[8] = molecular target: Muscarinic acetylcholine receptor M1 (Rattus norvegicus) (UniProt P08482); assay: qHTS Assay for Antagonists of Acetylcholine Muscarinic M1 Receptor: Measurement of IP-One Response (AID 944); also: nearly all actives have a fitted effect of over 75% in size
Summary of the method: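 Antagonist mode with rat M1 receptor transfected into CHO cells. Compound is added first for 10 min, carbachol at its EC80 follows for 30 min, and lysis reagents then allow TR-FRET detection of accumulated IP1.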

[9] = molecular target: Cytochrome P450 3A4 (Homo sapiens) (UniProt P08684); assay: qHTS Assay for Inhibitors and Substrates of Cytochrome P450 3A4 (AID 884); also: nearly all actives have a fitted effect of over 50% in size; also: potency is read from the fitted curve at half-maximal effect
Summary of the method: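 Luminescent readout of luciferin produced by CYP3A4 (20 nM) dealkylation of Luciferin-PPXE, 25 uM (its KM). NADPH-driven reaction ran 60 min at RT after 10 min compound preincubation; data scaled to 57 uM ketoconazole as 100% inhibition.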

[10] = Confirmation and Secondary Assay for Modulators of Hemoglobin Beta Chain Splicing at IVS2 654 locus (AID 910);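 also: HeLa cells stably carrying EGFP split by mutant beta-globin IVS2-654 intron; per-well total GFP intensity by laser scanning cytometry after 2-day treatment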;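 also: potency is read from the fitted curve at half-maximal effect; potency of activators that raise GFP signal by restoring correct splicing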
Summary of the method: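 Readout: per-well total peak green fluorescence (488 nm ex, 500–520 nm em) from objects 5–250 µm, reflecting correct splicing of an EGFP-654 reporter. Compounds were applied for 2 days at 37 °C to overnight-plated HeLa EGFP-654 cells; controls were DMSO and 500 nM IVS2-654 PNA.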

[11] = Confirmation and Secondary Assay for Modulators of Hemoglobin Beta Chain Splicing at IVS2 705 locus (AID 930);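 also: GFP fluorescence per well restored by corrected splicing of the IVS2-705 intron in EGFP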; also: potency is read from the fitted curve at half-maximal effect;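 as to activation: HeLa cells stably expressing the EGFP-705 splicing reporter; series mostly up to about 46 µM; % of control where 0% means no effect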
Summary of the method: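 Assay measures total GFP intensity per well in HeLa EGFP-705 cells after 2 days with compound; mis-splicing normally truncates EGFP, so fluorescence indicates corrected splicing.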

[12] = Cellular Toxicity (caspase-3) H-4-II-E (AID 663);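 also: cells exposed to compound for 16 hr before readout; 0% = DMSO basal and 100% = 100 µM tamoxifen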
Summary of the method: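 Caspase 3/7 activation measured by luminescent aminoluciferin substrate cleavage after 16 hr compound treatment of H-4-II-E cells in complete medium. Increase normalized between DMSO (basal) and 100 uM tamoxifen (100%); Hill-equation AC50 from concentration-response.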

[13] = Cellular Toxicity (caspase-3) Hek293 (AID 664);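 also: cells exposed to compound for 16 h at 37 °C before readout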
Summary of the method: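 qHTS, HEK293 (human embryonic kidney), 16 h cpd exposure in complete medium. Caspase-3/7 activation = luminescence increase; normalized to DMSO/100 uM tamoxifen; Hill-fit AC50.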

[14] = Cellular Toxicity (caspase-3) N2a (AID 665);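 also: compound exposure lasted 16 h at 37 °C before readout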
Summary of the method: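 Caspase-3/7 activation, measured as increased luminescence from aminoluciferin release, is quantified in mouse N2a cells exposed to compounds for 16 h. Values are normalized to DMSO and 10 uM staurosporine, with AC50 derived by Hill modelling.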

[15] = Cellular Toxicity (caspase-3) NIH 3T3 (AID 666);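 also: 0% = DMSO basal and 100% = 100 µM tamoxifen stimulation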
Summary of the method: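 Cells were plated at 1000 per well and incubated 5 hr at 37°C, then compound was added for 16 hr. Caspase-Glo 3/7 reagent followed for 20 min at room temperature before luminescence was read.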

[16] = Cellular Toxicity (caspase-3) Renal Proximal Tubule (AID 667);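 also: cells exposed to compound for 16 hours at 37 °C before detection; 0% = DMSO basal and 100% = 10 µM staurosporine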
Summary of the method: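 Caspase-Glo 3/7 read-out, rat primary kidney proximal tubule cells. Compound exposure 16 h, 37 °C; detection after 1 h at RT. Activity scaled to DMSO and 10 uM staurosporine.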

[17] = qHTS Assay for Identification of Small Molecule Agonists for Hypoxia Response Element Signaling Pathway (AID 914; active = well fitted activation curve with a large enough effect in the signal ratio, with a control signal flat, not every such curve was filed as active; the % refers to the signal ratio; also: % of control where 0% means no effect); conditions: ME-180 (cervical carcinoma) HRE-bla reporter, beta-lactamase ratio, CoCl2, 17 h; activation: stronger effect = higher value
Summary of the method: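 Compounds in a titration series were added to ME-180 reporter cells alongside an EC50 level of CoCl2. After 17 hours, beta-lactamase activity was read as the 460nm/530nm emission ratio of CCF4, giving AC50 values.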

[18] = Cell Viability - LYMP2-001 (AID 921);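 also: cells exposed to compound for 24 h at 37 °C; nearly all actives have a fitted effect of over 70% in size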; also: potency is read from the fitted curve at half-maximal effect
Summary of the method: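 A lymphoblastoid cell line of human origin was treated with library compounds across a concentration series for 24 hours, and viable cell number was estimated from ATP-driven luciferase light output. Hill modeling gave AC50.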

[19] = qHTS Assay for Identification of Small Molecule Antagonists for NFkB Signaling Pathway (AID 895; active = well fitted inhibition curve with a large enough effect in the signal ratio, with a control signal flat, not every such curve was filed as active; the % refers to the signal ratio; also: potency is read from the fitted curve at half-maximal effect)
Summary of the method: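 Beta-lactamase reporter read-out (460 and 530 nm emission ratio, 405 nm excitation, 2 hrs substrate loading RT) after 5 hr stimulation with 10 pM TNF alpha in compound-treated NFkB-bla ME-180 cells in low-serum medium.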

[20] = qHTS Assay for Identification of Small Molecule Antagonists for Thrombopoietin (TPO) Signaling Pathway (AID 918); conditions: TPO-dependent cell signaling reporter, antagonist mode; also: potency is read from the fitted curve at half-maximal effect; nearly all actives have a fitted effect of over 60% in size
Summary of the method: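 Inhibitors of TPO signaling are sought by stimulating IL-3-starved murine Ba/F3 cells (human TPO receptor, Glycoprotein IIb-driven luciferase) with TPO at its EC50 of 26 pM alongside compound. After 24 hrs at 37 C, reporter luminescence is measured.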

Cytochrome P450 2D6 (Homo sapiens), sequence (P10635 whole entry, looked up): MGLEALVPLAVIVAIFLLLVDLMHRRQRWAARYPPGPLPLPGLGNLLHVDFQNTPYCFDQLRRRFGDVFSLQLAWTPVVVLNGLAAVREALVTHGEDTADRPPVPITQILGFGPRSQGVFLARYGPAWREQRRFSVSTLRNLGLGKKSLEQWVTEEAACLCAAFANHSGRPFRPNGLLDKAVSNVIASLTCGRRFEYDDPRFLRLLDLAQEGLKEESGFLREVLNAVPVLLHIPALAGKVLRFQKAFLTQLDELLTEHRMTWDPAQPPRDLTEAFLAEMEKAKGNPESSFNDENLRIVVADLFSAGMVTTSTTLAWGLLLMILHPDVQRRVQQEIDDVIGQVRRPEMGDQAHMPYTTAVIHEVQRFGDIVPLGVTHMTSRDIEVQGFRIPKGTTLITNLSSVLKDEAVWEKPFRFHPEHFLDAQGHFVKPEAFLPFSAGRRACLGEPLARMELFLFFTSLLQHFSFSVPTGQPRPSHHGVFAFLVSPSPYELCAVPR
Cytochrome P450 2C9 (Homo sapiens), sequence (P11712 whole entry, looked up): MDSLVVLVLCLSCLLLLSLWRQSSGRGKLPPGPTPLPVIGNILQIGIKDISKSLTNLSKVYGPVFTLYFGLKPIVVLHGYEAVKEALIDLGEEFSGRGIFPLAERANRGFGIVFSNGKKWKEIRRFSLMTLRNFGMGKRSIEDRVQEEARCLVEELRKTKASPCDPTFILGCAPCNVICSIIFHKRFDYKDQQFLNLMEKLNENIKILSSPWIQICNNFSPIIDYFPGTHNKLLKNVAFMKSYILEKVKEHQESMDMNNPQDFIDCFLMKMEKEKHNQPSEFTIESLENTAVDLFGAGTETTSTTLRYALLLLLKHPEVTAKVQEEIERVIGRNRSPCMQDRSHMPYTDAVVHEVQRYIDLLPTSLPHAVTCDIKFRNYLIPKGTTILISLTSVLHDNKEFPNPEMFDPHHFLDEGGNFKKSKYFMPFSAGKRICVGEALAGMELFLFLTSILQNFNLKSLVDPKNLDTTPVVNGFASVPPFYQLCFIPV
Guanine nucleotide-binding protein G(i) subunit alpha-1 (Homo sapiens), sequence (P63096 whole entry, looked up): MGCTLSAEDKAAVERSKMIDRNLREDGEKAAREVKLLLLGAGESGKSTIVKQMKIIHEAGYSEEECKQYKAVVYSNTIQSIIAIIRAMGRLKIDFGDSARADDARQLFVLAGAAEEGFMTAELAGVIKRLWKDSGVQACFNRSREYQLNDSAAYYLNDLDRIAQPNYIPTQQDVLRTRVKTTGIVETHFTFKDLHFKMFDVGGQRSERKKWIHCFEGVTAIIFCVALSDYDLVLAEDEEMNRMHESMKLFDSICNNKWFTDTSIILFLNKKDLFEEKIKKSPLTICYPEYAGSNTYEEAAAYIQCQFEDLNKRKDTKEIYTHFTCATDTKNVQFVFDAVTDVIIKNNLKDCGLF
Muscarinic acetylcholine receptor M1 (Rattus norvegicus), sequence (P08482 whole entry, looked up): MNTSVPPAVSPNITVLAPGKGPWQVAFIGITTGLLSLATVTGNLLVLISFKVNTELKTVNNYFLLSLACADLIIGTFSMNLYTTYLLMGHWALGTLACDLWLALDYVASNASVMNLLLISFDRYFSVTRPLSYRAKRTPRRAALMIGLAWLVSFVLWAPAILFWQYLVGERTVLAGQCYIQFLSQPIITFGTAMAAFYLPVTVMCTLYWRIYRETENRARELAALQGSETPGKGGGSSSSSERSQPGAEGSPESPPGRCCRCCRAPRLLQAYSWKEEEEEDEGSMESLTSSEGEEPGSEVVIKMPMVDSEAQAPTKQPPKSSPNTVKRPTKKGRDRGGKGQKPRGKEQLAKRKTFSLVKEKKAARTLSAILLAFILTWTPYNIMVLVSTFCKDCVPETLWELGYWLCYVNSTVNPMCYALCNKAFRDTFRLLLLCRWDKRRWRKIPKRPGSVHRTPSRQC
Cytochrome P450 2C19 (Homo sapiens), sequence (P33261 whole entry, looked up): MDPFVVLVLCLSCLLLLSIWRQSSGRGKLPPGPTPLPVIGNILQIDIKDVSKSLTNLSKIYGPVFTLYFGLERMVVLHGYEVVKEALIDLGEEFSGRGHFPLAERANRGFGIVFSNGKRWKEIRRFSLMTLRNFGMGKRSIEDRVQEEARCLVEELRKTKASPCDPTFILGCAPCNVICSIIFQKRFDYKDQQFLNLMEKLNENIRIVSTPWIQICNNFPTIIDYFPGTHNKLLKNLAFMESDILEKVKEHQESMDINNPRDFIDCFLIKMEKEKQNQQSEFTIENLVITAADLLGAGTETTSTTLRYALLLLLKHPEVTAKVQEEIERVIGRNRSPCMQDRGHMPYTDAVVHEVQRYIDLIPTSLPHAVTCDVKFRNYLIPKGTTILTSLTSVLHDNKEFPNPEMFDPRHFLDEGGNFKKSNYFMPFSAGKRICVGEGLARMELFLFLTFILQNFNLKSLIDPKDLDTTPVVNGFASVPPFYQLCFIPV
Cytochrome P450 3A4 (Homo sapiens), sequence (P08684 whole entry, looked up): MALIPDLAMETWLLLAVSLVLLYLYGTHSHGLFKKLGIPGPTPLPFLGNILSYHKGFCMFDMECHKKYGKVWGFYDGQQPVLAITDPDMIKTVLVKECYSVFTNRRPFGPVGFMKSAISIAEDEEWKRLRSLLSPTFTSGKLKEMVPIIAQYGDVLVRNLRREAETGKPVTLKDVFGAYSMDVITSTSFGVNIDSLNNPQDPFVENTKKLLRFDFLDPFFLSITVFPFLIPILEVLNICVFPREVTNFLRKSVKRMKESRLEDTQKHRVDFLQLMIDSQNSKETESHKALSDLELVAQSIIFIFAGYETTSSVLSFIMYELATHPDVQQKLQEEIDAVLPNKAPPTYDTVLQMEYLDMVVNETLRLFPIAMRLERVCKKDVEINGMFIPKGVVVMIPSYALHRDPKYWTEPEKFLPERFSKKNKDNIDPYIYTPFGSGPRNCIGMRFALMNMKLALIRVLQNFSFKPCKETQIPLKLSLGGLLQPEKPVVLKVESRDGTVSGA

C1COC(NC(C2CC2)C2CC2)=N1
inactive: outcome [1] | Potency [2] | outcome [3] | Potency [5] | outcome [6] | Potency [7] | Potency [8]
active: Potency [4] 0.398 µM

O=c1n(CCCN2CCN(c3cccc(Cl)c3)CC2)nc2ccccn12
inactive: outcome [1] | Potency [9] | Potency [10] | outcome [6] | Potency [11] | Potency [8]

NS(=O)(=O)c1cc2c(cc1Cl)NC=NS2(=O)=O
inactive: outcome [12] | outcome [13] | outcome [14] | outcome [15] | outcome [16] | outcome [1] | Potency [10] | activation [17] 13.9% and 2.11% and -1.51% | outcome [6] | Potency [18] | Potency [11]

C[C@]12CCC(=O)C=C1CC[C@@H]1[C@@H]2[C@@H](O)C[C@@]2(C)[C@H]1CC[C@]2(O)C(=O)CO
inactive: outcome [1] | outcome [3] | outcome [6] | Potency [8]
active: Potency [19] 0.0141 µM

N=c1nc(N2CCCCC2)cc(N)n1O
inactive: outcome [1] | Potency [2] | Potency [4] | Potency [5] | Potency [10] | outcome [6] | Potency [11] | Potency [7] | Potency [8]

CC(C)(Sc1ccc(CCN(CCCCC2CCCCC2)C(=O)NC2CCCCC2)cc1)C(=O)O
inactive: outcome [1] | outcome [3] | Potency [4] | Potency [5] | outcome [6] | Potency [7] | Potency [8]
active: Potency [2] 31.6 µM | Potency [9] 3.98 µM | Potency [19] 14.1 µM

CC(=O)Oc1ccccc1C(=O)O
inactive: outcome [12] | outcome [13] | outcome [14] | outcome [15] | outcome [16] | outcome [1] | Potency [2] | Potency [9] | Potency [4] | Potency [5] | Potency [10] | outcome [6] | Potency [18] | Potency [11]

CCCC(CCC)C(=O)O
inactive: outcome [13] | outcome [14] | outcome [15] | outcome [16] | outcome [1] | Potency [9] | Potency [10] | outcome [6] | Potency [18] | Potency [11]

Cn1cnc([N+](=O)[O-])c1Sc1ncnc2nc[nH]c12
active: Potency [10] 1.58 µM | Potency [18] 39.8 µM
inactive: outcome [12] | outcome [13] | outcome [14] | outcome [15] | outcome [16] | outcome [1] | Potency [19] | outcome [6]
inactive and 2.51 µM (active): Potency [11]

CC(C)NCC(O)COc1ccc(COCCOC(C)C)cc1 (stereo unspecified)
inactive: outcome [1] | Potency [9] | outcome [6] | Potency [8]

Nc1nc2c(ncn2COCCO)c(=O)[nH]1
inactive: outcome [1] | Potency [9] | outcome [6] | Potency [11]

COc1ccc2nc(S(=O)Cc3ncc(C)c(OC)c3C)[nH]c2c1 (stereo unspecified)
inactive: Potency [2] | Potency [4] | activation [17] -6.85% and -23.9%

CCN(c1ccccc1)c1cc(NC)[n+](C)c(C)n1
active: Potency [4] 3.98 µM

CCCCNc1cc(C(=O)O)cc(S(N)(=O)=O)c1Oc1ccccc1
inactive: Potency [19]

Cc1cnc(NC(=O)C2=C(O)c3ccccc3S(=O)(=O)N2C)s1
inactive: Potency [19]

Cc1ccc2c(c1)C(=O)[C@@]1(O)CCN(c3ccccc3)C1=N2
active: Potency [5] 7.94 µM

N#Cc1ccc(C(c2ccc(C#N)cc2)n2cncn2)cc1
inactive: activation [17] -2.88%

CN1CCN(CCCN2c3ccccc3Sc3ccc(C(F)(F)F)cc32)CC1
active: Potency [20] 15.8 µM
